Results as given in PubChem BioAssay (NCATS).
Unmarked numbers belong to inactive results. Calls come from the whole dose curve; as a rule, active = well fitted inhibition curve with a large enough effect; inconclusive = small, poorly fitted or top-dose-only effect; inactive = no such curve, though single readings can be large or run the other way. Where a SMILES comes first, the peptide text is derived from it. Bridges are numbered along the chain shown (N, C = ends). [ ]: non-standard residue; d: D form. hArg = N=C(N)NCCCC[C@H](N)C(=O)O; Mpa = O=C(O)CCS

Experiment: qHTS assay for measurement of the activity of small molecule inhibitors on Zika virus induced Caspase-3 activity in human astrocytoma cells (AID 1224859)
Conditions: SNB-19 ZIKV-induced caspase-3/7, luminescence, 6 h; series mostly up to 45.7 µM; activity change, negative = inhibition: at the top concentration
From the text: National Center for Advancing Translational Sciences [NCATS]
Johns Hopkins University School of Medicine
Increase in the Caspase-3 activity indicates an activation of apoptosis cell death pathway caused by Zika virus infection in certain types of neuronal cells including human neural progenitor cells (hNPCs), astrocytes, and astrocytoma cell line (SNB-19). This cell-based caspase-3 activity assay measures the increased caspase-3 activity in the astrocytoma cell line (SNB-19) after a 6-hour Zika virus infection with a luminescence readout. A decrease in the luminescence signal in this assay by small molecule treatment indicates an inhibitory effect of that small molecule on the Zika virus induced caspase-3 activity that may correlate with its effect on reduction of Zika virus caused cell death.
The medium for SNB-19 cells is composed of RPMI 1640 (ATCC, Cat.# 30-2001), 10% fetal bovine serum (FBS) (GE healthcare Life Sciences, Cat.# SH30071.03), and 1% Pen/Strep (Gibco, Cat.# 15140-122). A Caspase-Glo 3/7 assay kit (catalog number G8092; Promega, Madison, WI) was used to detect caspase-3 activity induced by Zika virus infection in human cells. The reagent mixture was reconstituted as described in the protocol from the manufacturer. Polystyrene tissue culture treated and PDL coated white plates were obtained from Greiner Bio-One (Monroe, NC). Cells were seeded in 384- or 1536-well assay plates and cultured at 37 C with 5% CO2 for 16 to 20 hours. The typical cell seeding density in the 1536-well plate assay is 250 cells/well in 3ul medium for SNB-19 cells in tissue culture treated plates. Compounds were added to cells and incubated for one hour before addition of ZIKV solution to cells (2 FFU/cell). After incubation at 37 C with 5% CO2 for 6 hours, the reagent mixture of Caspase-Glo 3/7 assay kit was added to each well, followed by incubation at room temperature for 30 minutes. The luminescence intensity of the assay plates was measured using a ViewLux plate reader (PerkinElmer). Data were normalized by using the cell-containing wells without ZIKV as a negative control (0% induction of caspase 3/7 activity) and wells containing ZIKV infected cells (Caspase-3 activity induced) as a positive control (100% induction of caspase 3 activity). The percentage inhibitions of the increased Caspase-3 activity by small molecule inhibitors were then calculated.

| SMILES | activity change, negative = inhibition |
| --- | --- |
| C[C@]1(Cn2ccnn2)[C@H](C(=O)O)N2C(=O)C[C@H]2S1(=O)=O | -15.4% |
| O=C(/C=C/c1ccc(O)c(O)c1)O[C@@H]1C[C@@](OC(=O)/C=C/c2ccc(O)c(O)c2)(C(=O)O)C[C@@H](O)[C@@H]1O | -0.817% |
| CN1CCCN=C1COC(=O)C(O)(c1ccccc1)C1CCCCC1 (stereo not given) | -4.81% |
| O=C1c2cccc(O)c2C(=O)c2c(O)cccc21 | 1.14% |
| CC(=O)Nc1ccccc1 | 3.79% |
| CC[C@H](C)[C@H](N)C(=O)O | -1.53% |
| Nc1ncnc(Nc2ccccc2)n1 | 7.04% |
| CC[N+](CC)(CC(=O)Nc1c(C)cccc1C)Cc1ccccc1 | -6.12% |
| CCCCCCCC(=O)OCC(COC(=O)CCCCCCC)OC(=O)CCCCCCC | -13.2% |
| OC[C@@H](O)[C@@H](O)[C@H](O)[C@H](O)CO | -5.38% |
| Cc1cc(C)nc(NS(=O)(=O)c2ccc(N)cc2)n1 | -3.9% |
| CCC(C)(CN(C)C)OC(=O)c1ccccc1 (stereo not given) | -0.604% |
| NC(=O)N[C@@H](CCC(=O)O)C(=O)O | -0.445% |
| Cc1cccc(C(=O)O)c1O | 6.33% |
| CC(=O)Nc1cccc(O)c1 | -20.6% |
| CC(=O)NS(=O)(=O)c1ccc(N)cc1 | 18.1% |
| CC(C)CCOC(=O)c1ccc(N(C)C)cc1 | -1.28% |
| CC(C)=CCC/C(C)=C/CO | -15.5% |
| Cc1onc(-c2ccccc2)c1-c1ccc(S(N)(=O)=O)cc1 | 13.4% |
| C[C@@H]1CCC[C@H](C)N1 | 6.27% |

| SMILES | activity change, negative = inhibition |
| --- | --- |
| CO[C@@]1(NC(=O)C(C(=O)O)c2ccc(O)cc2)C(=O)N2C(C(=O)O)=C(CSc3nnnn3C)CO[C@@H]21 (stereo not given in full) | 20.1% |
| NC(=O)[C@@H]1CSSCCC(=O)N[C@@H](CCCCN=C(N)N)C(=O)NCC(=O)N[C@@H](CC(=O)O)C(=O)N[C@@H](Cc2c[nH]c3ccccc23)C(=O)N2CCC[C@H]2C(=O)N1 ([Mpa][hArg]GDWPC-NH2; disulfide 1-7) | 13.4% |
| Nc1ccncc1N | -13.7% |
| O=C(O)CNC(=O)c1ccccc1I | 8.46% |
| CCCCCCCCCCC(CO)CCCCCCCC (stereo not given) | -3.45% |
| CC(=O)N[C@@H](Cc1ccc(O)cc1)C(=O)O | 7.96% |
| CCCOC(=O)c1ccc(N)cc1 | -14.3% |
| COc1cc(C(=O)NCCCCCC(=O)O)cc(OC)c1OC | -0.482% |
| CCOc1ccc(C(=O)OCCN(CC)CC)cc1 | -5.65% |
| Nc1c2c(nc3c1CCC3)CCCC2 | -11.3% |
| Cc1ccc(C(C)C)c(O)c1 | 1.86% |
| CCN(CC)C(=O)c1cccc(C)c1 | -4.55% |
| O=C(O)Cn1c(C(=O)Nc2nc(-c3ccccc3Cl)cs2)cc2ccccc21 | 7.18% |
| CC(=O)N1C[C@H](O)C[C@H]1C(=O)O | 4.44% |
| C[C@@H](N)C(=O)O | -9.89% |
| NS(=O)(=O)c1cc2c(cc1C(F)(F)F)NCNS2(=O)=O | -4.45% |
| C[N+](C)(C)CC(O)CC(=O)[O-] (stereo not given) | 1.76% |
| Cc1[nH]c(C)c(Cl)c(=O)c1Cl | 13.6% [at 20.5 µM] |
| Cc1cc(=O)[nH]c(=S)[nH]1 | -4.8% |
| CCN1CC(CCN2CCOCC2)C(c2ccccc2)(c2ccccc2)C1=O (stereo not given) | 6.16% |
